NPSR antagonist: qHTS Assay for Antagonists of the Neuropeptide S Receptor: cAMP Signal Transduction; 220,000 tested, 1% active; Q6W5P4; CHO-NPSR cells, cAMP TR-FRET, antagonist mode; Potency, µM (highest dose often 38.3 µM), for inactives: at the top dose activity change, negative = inhibition, hits mostly inhibitors; active means well fitted curve in the direction sought with a large enough effect; inconclusive means small, poorly fitted or top-dose-only effect, or another doubt; inactive means no such curve, though single readings can be large; an effect the other way counts as inactive or inconclusive; further: potency means the concentration at half of the fitted maximal effect; nearly all actives have a fitted effect of over 50% in size
IMPase Li cell: qHTS Assay for Identifying the Cell-Membrane Permeable IMPase Inhibitors: Potentiation with Lithium; Potency, µM (titrated, usually from 59.4 µM), inactives show at the top dose activity, negative = IMPase inhibition, actives largely listed as inhibitors; CHO-M1 cells, IP1 TR-FRET (IP-One), carbachol + lithium; 210,000 tested, 0.35% active; active means well fitted curve in the direction sought with a large enough effect; inconclusive means small, poorly fitted or top-dose-only effect, or another doubt; inactive means no such curve, though single readings can be large; an effect the other way counts as inactive or inconclusive;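 further: IP1 builds up when IMPase is blocked and the TR-FRET signal falls; potency means the concentration at half of the fitted maximal effect; plate controls were basal vehicle for no effect and high inhibitor control for full effect; nearly all actives have a fitted effect of over 50% in size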
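CHO-M1, 2000 cells/well, 16–30 h culture; cpd + low Li+, 30 min 37C; lysis with d2-IP1/Eu-anti-IP1 Ab, 10 min RT; TR-FRET 665/620 ratio and 620 channel; AC50 via Hill.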
HPGD inh: qHTS Assay for Inhibitors of HPGD (15-Hydroxyprostaglandin Dehydrogenase). 15-hydroxyprostaglandin dehydrogenase [NAD(+)] (Homo sapiens), P15428. purified HPGD, NADH fluorescence kinetic, PGE2 substrate. Potency, µM, inactives show at the highest dose activity change, negative = inhibition, most hits filed as inhibitors. 150,000 tested, 4.3% active. AID 894, 2007; further: potency means the concentration at half of the fitted maximal effect
Target sequence (P15428 whole entry, looked up): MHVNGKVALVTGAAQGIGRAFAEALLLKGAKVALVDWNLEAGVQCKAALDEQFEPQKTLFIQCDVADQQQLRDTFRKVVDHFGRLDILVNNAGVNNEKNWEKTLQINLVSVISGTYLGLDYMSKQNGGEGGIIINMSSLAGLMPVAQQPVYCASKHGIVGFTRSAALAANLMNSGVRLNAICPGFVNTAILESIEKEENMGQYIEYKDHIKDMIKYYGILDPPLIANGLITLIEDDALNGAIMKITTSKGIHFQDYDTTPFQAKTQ
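NADH formation kinetics: reaction with 30 uM PGE2 and 1 mM NAD+ (final), 20 nM enzyme, Tris-HCl pH 8 with Tween 20, after 15 min compound preincubation at room temperature. Fluorescence change, last versus first of five reads.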
ALDH1A1 inh: qHTS Assay for Inhibitors of Aldehyde Dehydrogenase 1 (ALDH1A1); Aldehyde dehydrogenase 1A1 (Homo sapiens), P00352; Purified ALDH1A1, NADH fluorescence, propionaldehyde substrate; Potency, µM (top dose mostly 75.3 µM), inactives show at the highest dose activity, negative = inhibition, actives largely listed as inhibitors; 220,000 tested, 7.3% active; AID 1030, 2008;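 further: potency means the concentration at half of the fitted maximal effect; plate controls were no enzyme wells and a reference inhibitor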
Target sequence (P00352 whole entry, looked up): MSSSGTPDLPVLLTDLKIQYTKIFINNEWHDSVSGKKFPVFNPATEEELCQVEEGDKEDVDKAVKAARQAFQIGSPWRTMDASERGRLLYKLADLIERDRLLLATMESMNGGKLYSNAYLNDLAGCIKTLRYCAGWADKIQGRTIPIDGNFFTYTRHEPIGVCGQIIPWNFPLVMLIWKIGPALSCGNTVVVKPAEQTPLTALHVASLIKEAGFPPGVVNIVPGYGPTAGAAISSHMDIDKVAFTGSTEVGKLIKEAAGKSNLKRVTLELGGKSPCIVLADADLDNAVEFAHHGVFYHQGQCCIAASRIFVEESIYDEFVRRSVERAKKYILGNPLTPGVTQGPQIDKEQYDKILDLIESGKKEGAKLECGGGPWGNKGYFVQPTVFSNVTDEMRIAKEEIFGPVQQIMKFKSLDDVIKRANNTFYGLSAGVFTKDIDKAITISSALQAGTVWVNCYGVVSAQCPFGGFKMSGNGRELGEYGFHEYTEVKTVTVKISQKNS
PNC inhibitor: High Content Assay for Compounds that inhibit the Assembly of the Perinucleolar Compartment; PC3M PTB-GFP, PNC prevalence imaging, 16 h; hits give low values; AID 2417, 2010; activity change (PNC), negative = inhibition, % at 10 µM; 140,000 tested, 3.1% active;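 active means readout at or below -70, meaning at least 70% loss of cells showing the perinucleolar compartment, a nuclear body marking cancer cells; inconclusive means readout between -30 and a set limit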;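 further: plate controls were DMSO wells for no effect and camptothecin positive control wells for full effect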
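PC3M cells stably expressing PTB-GFP, 750–1000 cells/well, treated 16 h at 37 °C with compound (23 nl of library stock), in duplicate. After paraformaldehyde fixation and Hoechst stain, imaged at 20x; PNC prevalence scored by image analysis.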
IMPase inh: qHTS Assay for Identifying the Cell-Membrane Permeable IMPase Inhibitors; inhibition (IP1 accumulation), % at 46.1 µM; 120,000 tested, under 10 active; Inositol monophosphatase 1 (Rattus norvegicus), P97697; CHO-M1 cells, IP1 accumulation, HTRF TR-FRET ratio; active means well fitted curve in the direction sought with a large enough effect in the signal ratio, not every such curve was filed as active; inconclusive means small, poorly fitted or top-dose-only effect, or a change in a side signal; inactive means no such curve, though single readings can be large or run the other way; the % refers to the signal ratio;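 further: cells stimulated with carbachol in lithium chloride buffer; plate controls were DMSO basal wells for no effect and reference inhibitor wells for full effect; higher means more IMPase inhibition seen as more IP1 and lower FRET ratio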
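Elevated IP1 in lysates lowers TR-FRET signal (665/620 ratio and 620 channel reported). Cells were CHO-M1, given carbachol (50 uM as added) plus 50mM LiCl, pH 7.4, 30 min, 37C; compounds titrated up to 46 uM; AC50 by Hill equation.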
Starred values were filed as active, the others as inactive; u = inconclusive; x = no result shown; [ ] = remark or other dose. The list is not random: actives were taken first. Their share in the collection is about 11%. Unless noted, the call rests on the fitted dose curve; in most records, active means well fitted inhibition curve with a large enough effect (not every such curve was filed as active); inconclusive means small, poorly fitted or top-dose-only effect, or another doubt; inactive means no such curve, though single readings can be large or run the other way. Unless noted, on the % scale 0 is the no-effect control and ±100 the full control effect.

SMILES | NPSR antagonist | IMPase Li cell | HPGD inh | ALDH1A1 inh | PNC inhibitor | IMPase inh
Cc1nc(C)n(CC(=O)N2CCCC(C(=O)c3cccc4ccccc34)C2)n1 (configuration not stated) | 0% | 6% | x | 10% | x | x
Cc1ccccc1OCc1nnc(SCc2nc3ccccc3c(=O)[nH]2)n1C | 4% | 6% | x | 6% | x | x
CC(=O)Nc1cc(C(=O)N2CCCC2)ccc1S(=O)(=O)c1ccc(Cl)cc1 | -7%[46.1 µM] | 22%[38.3 µM] | -9% | -8% | 28 | -3
O=C(OC1CCCCC1=O)c1cc(Cl)ccc1[N+](=O)[O-] (configuration not stated) | 1% | 2% | x | -12% | x | x
C=CCN1C(=O)S/C(=C\c2ccc(N3CCOCC3)cc2C)C1=O | -10%[46.1 µM] | 53%[38.3 µM] | u | 0.89µM* | 4 | 9
CCc1c(-c2n[nH]c(=S)n2Cc2ccccc2)csc1C | 13% | 11% | 16µM* | 10µM* | u | x
COc1cccc(OC)c1NC(=O)CN1CCC(NC(=O)c2cccc(F)c2)CC1 | -5%[46.1 µM] | 3% | -13% | 40µM* | u | 11
Cc1cccc(NC(=O)Cc2coc3ccc4ccccc4c23)n1 | -19%[46.1 µM] | 33%[38.3 µM] | 16µM* | -4% | 11 | 2
Cc1cccc(C)c1OCCCCCNCCO | -3%[46.1 µM] | 54%[38.3 µM] | -12% | 20µM* | 14 | 1
Cc1nc(Nc2ccc(S(=O)(=O)N3CCCCC3C)cc2)c2nnn(Cc3ccccc3)c2n1 (configuration not stated) | -55% | -16% | u | u | -29 | 2
CN(NC(=S)Nc1ccc(OC(F)F)cc1)C(=S)Nc1ccc(OC(F)F)cc1 | 15% | -7% | 18µM* | 22% | -1 | 8
NNC(=O)CSCc1nc(-c2ccccc2)cs1 | -12% | x | x | -4% | x | x
Cc1cc(SCC(=O)N(C)c2c(N)n(Cc3ccccc3)c(=O)[nH]c2=O)nc2ccccc12 | 8% | 14% | x | -10% | x | x
CCOC(=O)C1C(=O)C=C(N2CCOCC2)CC1c1cccc(OC)c1 (configuration not stated) | -2%[46.1 µM] | x | x | -4% | 11 | -2
N#Cc1c(N)nc(SCC(=O)NC2CCCCC2)c(C#N)c1-c1ccc(Cl)cc1 | u | 16µM* | -13% | 8% | u | -5
COc1ccc(-c2cc(C(=O)N/N=C/c3ccc(O)cc3)[nH]n2)cc1 | x | x | u | 13µM* | x | x
CC1=CC(C)(C)NC(=S)N1c1cccc2cc(S(=O)(=O)O)ccc12 | -16% | x | x | 28µM* | x | x
CC(OC(=O)Cc1ccc(Cl)cc1)C(=O)NCCC1=CCCCC1 (configuration not stated) | 12% | 7% | -14% | -12% | 4 | x
O=c1cnc2cncnc2n1Cc1ccc(F)cc1 | x | -3% | x | 10µM* | x | x
O=C(CCSc1ccccc1)NCCSCc1ccccc1 | 9% | -7% | 14µM* | u | -27 | x
Cc1ccc(C2C(C#N)=C(N)Oc3nc(-c4ccccc4)[nH]c32)o1 (configuration not stated) | -3%[46.1 µM] | -2%[38.3 µM] | -9% | -7% | -1 | 10
Cc1cc(NC(=O)c2ccc3c(c2)C(=O)N(CC(C)C)C3=O)no1 | 8% | x | x | x | x | x
Cc1ccc(C(=O)N/C(=C\c2ccco2)C(=O)NCc2cccnc2)cc1 | 16% | -15% | -24% | u | 43 | x
O=C(/C=C/c1cn(CC(O)CN2CCCCC2)c2ccccc12)c1cccs1 (configuration not stated) | -29% | 0% | -19% | 14µM* | u | x
O=C(CSc1nc2ccc(NC(=O)C3CCCCC3)cc2s1)NCC1CCCO1 (configuration not stated) | -5% | 8% | 28µM* | -3% | -10 | x
SMILES | NPSR antagonist | IMPase Li cell | HPGD inh | ALDH1A1 inh | PNC inhibitor | IMPase inh
COc1cc(C2Nc3ccccc3C(=O)N2c2ccccc2OC)ccc1O (configuration not stated) | -15%[46.1 µM] | 19%[38.3 µM] | u | u | u | -5
Cc1ccc(CC(=O)NCc2ccc(Cl)cc2)cc1 | 3% | 5% | x | u | x | x
COC(=O)C1=C(C)NC(=S)NC1c1sccc1C (configuration not stated) | 13% | -2% | x | 11µM* | x | x
COc1cc(C2=NOC(C(=O)NCc3cccs3)C2)cc(OC)c1OC (configuration not stated) | 32%[46.1 µM] | 29%[38.3 µM] | -20% | -10% | -104* | 2
C#Cc1ccc([C@@H]2C=C(C(=O)OCC=C)O[C@H](OCc3ccc(CO)cc3)C2)cc1 | 39% | -2% | x | 13µM* | x | x
CCN1CCCC1CN(Cc1cc2ccc(C)cc2[nH]c1=O)C(=S)Nc1ccc(OC)cc1OC (configuration not stated) | 4% | 12% | -16% | 20µM* | -24 | -2
O=C1C2C3C=CC(C3)C2C(=O)N1CCCO (configuration not stated) | 6%[46.1 µM] | -1% | -11% | -2% | 321 | -8
Cc1cc(SCC(=O)Nc2cccc(S(=O)(=O)NC3=NCCCCC3)c2)nc2ccccc12 | -25% | x | x | x | x | x
COc1ccc(C(=O)N2CCCC(CCC(=O)NCc3ccc(F)c(F)c3)C2)o1 (configuration not stated) | 38% | 1% | x | 16µM* | x | x
CC1(C)CC(=O)c2c(oc3cc4c(cc23)OCO4)C1 | x | 23% | 2.5µM* | 7.9µM* | x | x
CC1(C)CC(=O)c2c(oc3ccc(NS(=O)(=O)c4ccc(C(=O)O)cc4)cc23)C1 | 10% | 2% | x | 9% | x | x
COc1cccc(C(c2sc3ncnn3c2O)N2CCc3ccccc3C2)c1 (configuration not stated) | 12%[46.1 µM] | 3% | u | u | 9 | -5
O=C1CC(c2ccccc2)Sc2nc(-c3ccccc3)c(-c3ccccc3)n21 (configuration not stated) | u | 2% | -15% | u | u | -2
CS(=O)(=O)Nc1ccccc1C(=O)Nc1cccc(Cl)c1 | -16%[46.1 µM] | -2% | u | u | 46 | 10
Cc1ccc(C(=O)CNc2ccc(C)c(Cl)c2)cc1 | 10% | -6% | -30% | 10µM* | 40 | x

Screens deposited in PubChem by National Center for Advancing Translational Sciences (NCATS).
